Screen size: about 310,000 compounds; about 1,700 (0.55%) were called active. Only a selection was taken, and actives are over-represented in it overall. Unmarked numbers belong to inactive results. Rule as the data show it: active = inhibition above about 50%; inactive = the rest.

The target of the assay is Histone-lysine N-methyltransferase NSD2 (Homo sapiens) (UniProt O96028). Nature of the assay: blockers of NSD2 lysine methylation activity – biochemical, AlphaScreen, single concentration, set 2, primary screen (AID 743445). Particulars: NSD2 peptide methylation, 120 min, at 12.5 µM, stronger effect = higher value.
Histone-lysine N-methyltransferase NSD2 (Homo sapiens), sequence (O96028 whole entry, looked up): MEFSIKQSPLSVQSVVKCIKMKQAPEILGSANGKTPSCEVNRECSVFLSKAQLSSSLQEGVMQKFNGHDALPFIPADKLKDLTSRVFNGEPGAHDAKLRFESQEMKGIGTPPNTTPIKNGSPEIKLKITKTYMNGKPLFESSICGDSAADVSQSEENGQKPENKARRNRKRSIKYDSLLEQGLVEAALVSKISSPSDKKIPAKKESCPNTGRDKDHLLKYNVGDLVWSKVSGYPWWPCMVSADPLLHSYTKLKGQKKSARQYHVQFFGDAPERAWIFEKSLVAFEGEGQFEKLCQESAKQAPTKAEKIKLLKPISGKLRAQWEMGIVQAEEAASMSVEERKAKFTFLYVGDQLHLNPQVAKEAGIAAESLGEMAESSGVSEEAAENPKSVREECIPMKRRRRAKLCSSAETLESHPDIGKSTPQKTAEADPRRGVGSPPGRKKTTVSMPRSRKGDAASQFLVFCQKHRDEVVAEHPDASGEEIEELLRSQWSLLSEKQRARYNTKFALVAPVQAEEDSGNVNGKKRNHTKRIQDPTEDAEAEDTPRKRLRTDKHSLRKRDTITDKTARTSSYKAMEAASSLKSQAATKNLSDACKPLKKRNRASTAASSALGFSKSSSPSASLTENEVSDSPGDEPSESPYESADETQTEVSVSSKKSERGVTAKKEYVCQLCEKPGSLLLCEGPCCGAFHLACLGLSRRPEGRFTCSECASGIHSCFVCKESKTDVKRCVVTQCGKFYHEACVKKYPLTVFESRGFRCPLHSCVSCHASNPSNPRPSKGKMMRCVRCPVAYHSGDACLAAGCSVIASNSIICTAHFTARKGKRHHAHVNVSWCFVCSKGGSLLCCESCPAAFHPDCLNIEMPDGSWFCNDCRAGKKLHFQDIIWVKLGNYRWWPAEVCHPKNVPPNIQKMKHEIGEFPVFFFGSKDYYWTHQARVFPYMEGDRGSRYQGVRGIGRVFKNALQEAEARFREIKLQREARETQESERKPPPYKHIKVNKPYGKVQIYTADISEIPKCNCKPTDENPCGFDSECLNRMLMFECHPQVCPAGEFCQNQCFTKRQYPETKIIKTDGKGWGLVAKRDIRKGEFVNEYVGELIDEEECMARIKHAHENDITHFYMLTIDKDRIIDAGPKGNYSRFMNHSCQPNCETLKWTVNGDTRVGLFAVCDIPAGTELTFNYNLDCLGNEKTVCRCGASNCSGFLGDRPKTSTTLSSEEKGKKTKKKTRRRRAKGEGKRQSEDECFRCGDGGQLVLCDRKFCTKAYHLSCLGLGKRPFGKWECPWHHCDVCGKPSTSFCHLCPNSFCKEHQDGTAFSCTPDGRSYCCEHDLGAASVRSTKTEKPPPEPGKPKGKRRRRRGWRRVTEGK
Turning to `Nc1[nH][nH]c(=O)c1N=Nc1ccc2c(c1)OCO2`, the inhibition was 4.47%.

In the case of `CC(=O)c1c(C)[nH]c(C(=O)NCCCN2CCCC2)c1C`, the inhibition was 7.16%.

Consider `COC(CNC(=O)[C@H](Cc1ccccc1)NC1(C(=O)NC2CCCCC2)CCCCC1)OC`, for which the inhibition is -1.53%.

As to `O=C(CSc1nnc(-c2ccccn2)n1-c1ccc(Cl)cc1)Nc1ccccc1-c1ccccc1`, the inhibition is -2.53%.

`O=C(Nc1cc(F)cc(F)c1)OC1CCC12CCC(c1ccccc1)CC2` (configuration not stated): the inhibition was -4.2%.

Take `O=C(Nc1ccc(C(=O)O)c(O)c1)c1ccccc1`: the inhibition is -0.136%.

With `O=C(NCc1cccs1)C1CCCN(S(=O)(=O)c2ccc([N+](=O)[O-])cc2)C1` (configuration not stated), the inhibition is -2.05%.

As to `Cc1nn(-c2ccccc2)c(Cl)c1/C=N/NC(=O)c1nn(C)cc1[N+](=O)[O-]`, the inhibition is 6.06%.

`Cc1ccc(S(=O)(=O)N/N=C(\c2ccccc2)C2CC2)cc1`: the inhibition was -5.26%.

With `CCOC(=O)c1c(C)[nH]c(C)c1S(=O)(=O)N(C)CC(=O)Nc1ccccc1C`, the inhibition is 2.08%.

Regarding `COC(=O)[C@H](Cc1ccccc1)NC(=O)Nc1ccc(S(N)(=O)=O)cc1`, the inhibition was 59.7% (active).

Regarding `O=C(CNS(=O)(=O)c1ccccc1F)N1CCN(c2ccccn2)CC1`, the inhibition was -3.13%.

For the compound `CC(=O)c1cc(-c2ccccc2)n(CCC(=O)NC2CCCCCC2)c1C`, the inhibition is 1.47%.

On to `Nn1c(SCC(=O)Nc2ccc(S(N)(=O)=O)cc2)nnc1-c1n[nH]c2c1CCC2`, for which the inhibition was -3.92%.

Turning to `O=C(Cc1cccs1)Nc1nnc(C2CC2)s1`, the inhibition was 3.72%.

On to `COc1ccccc1C(=O)CSc1nnc(-c2ccccn2)n1-c1ccccc1`, for which the inhibition was -4.28%.

Regarding `CC1(Oc2ccc(Cl)cc2)CCN(Cc2csc3ccccc23)C1` (configuration not stated), the inhibition is -2.85%.

As for `O=C(CCCCCN1C(=O)C2C3C=CC(C3)C2C1=O)Nc1ccccc1` (configuration not stated), the inhibition was -10.2%.

As for `COc1ccc(NC(=O)Cn2nnc(C(=O)NCCc3ccc(OC)c(OC)c3)c2N)cc1`, the inhibition was 159% (active).

Consider `COc1cccc(-c2cc(CNC(=O)[C@@H](Cc3ccccc3)NC(=O)[C@H]3O[C@@H](n4cnc(C(N)=O)n4)[C@H](O)[C@@H]3O)no2)c1`, for which the inhibition is -0.483%.

Turning to `COc1ccc(-c2cc(-c3nnc(SCC(=O)Nc4cccc5ccccc45)n3N)[nH]n2)cc1`, the inhibition is -2.83%.

On to `Cc1cccc(OCC(=O)Nc2ccccc2F)c1`, for which the inhibition is 12.4%.

In the case of `COc1cccc(CNC(=O)C2CCCN(c3nc4ccccc4o3)C2)c1OC` (configuration not stated), the inhibition is 0.947%.

Regarding `CCOC(=O)c1nnn(-c2nonc2OC)c1-c1ccccc1`, the inhibition is 113% (active).

`CCN(CC)CCOc1ccc2c(c1)C(=NNC(=O)c1ccccn1)c1cc(OCCN(CC)CC)ccc1-2`: the inhibition was 64.6% (active).

Take `CCN(CC)c1ccc(NC(=O)c2ccc(Cl)nc2)cc1`: the inhibition is 2.22%.

On to `O=C(CNC(=O)c1ccccc1)Oc1ccc([N+](=O)[O-])cc1`, for which the inhibition is 53.4% (active).

For the compound `CSc1nccc(-c2ccc(S(=O)(=O)Nc3ccc(C(O)(C(F)(F)F)C(F)(F)F)cc3)s2)n1`, the inhibition is 3.98%.

Take `Cc1ccc(-n2c(SCC(=O)Nc3cccc4ccccc34)nnc2-c2ccco2)cc1`: the inhibition is -0.2%.

Regarding `Cc1ccnc(N2CCC(C(=O)NC3CCCCCC3)CC2)n1`, the inhibition was 90.5% (active).

For `O=C(NCc1ccco1)C1(c2ccc(Cl)cc2)CCCC1`, the inhibition was 3.15%.

`S=C(NCc1ccc2c(c1)OCO2)NCc1ccco1`: the inhibition is 4.85%.

Turning to `Cc1c(NC(=O)Nc2ccccc2)cccc1[N+](=O)[O-]`, the inhibition was -2.18%.

As for `Cc1ccc(-c2nnc(SCC(=O)Nc3ccc(Oc4ccccc4)cc3)n2Cc2ccco2)cc1`, the inhibition was 0.417%.

For `CC(=O)NC(=S)NNC(=O)c1ccc(Br)cc1`, the inhibition is -3.53%.

As for `C=CCn1c(SCC(N)=O)nnc1-c1ccccc1OC`, the inhibition is -2.46%.

As to `O=C(O)c1ccccc1N=N/C(=N/Nc1cc(S(=O)(=O)O)ccc1O)c1ccccc1`, the inhibition was 70.7% (active).

For `Fc1ccc2nc(COCc3nc4ccc(F)cc4[nH]3)[nH]c2c1`, the inhibition was -1.4%.

As for `Cc1cc(=O)[nH]c(N/N=C/c2ccc3c(c2)OCCO3)n1`, the inhibition is -3.07%.

Regarding `COc1ccccc1/C=C1\SC(=O)N(CCC(=O)N(C)C2CCS(=O)(=O)C2)C1=O` (configuration not stated), the inhibition was 2.59%.

In the case of `O=C(CN1CCOCC1)N/N=C/c1ccc(-c2ccc(Br)cc2)o1`, the inhibition was 4.03%.

For `CCOC(=O)N1CCN(CCC(=O)Nc2ccccc2)CC1`, the inhibition was -3.41%.

Regarding `CCC1=[N+]([O-])C(C)(/C(C)=N\O)N(O)C1(C)C` (configuration not stated), the inhibition was 96.5% (active).

With `COc1ccc(-n2c(SCC(=O)Nc3ccccc3-c3ccccc3)nnc2-c2cccnc2)cc1`, the inhibition was 3.15%.

Turning to `CCNC(=O)C1(C)CCCN(C(=O)c2c(C)noc2C)C1` (configuration not stated), the inhibition was -2.53%.

For `C/C(CC(=O)NC(C)(C)C)=N\NC(=O)c1ccco1`, the inhibition is -3.83%.

For the compound `COc1ccc(-n2c(SCC(=O)Nc3ccc4cn[nH]c4c3)nnc2-c2cccnc2)cc1`, the inhibition was 10.9%.

As for `CC(=O)N1CCc2cc(S(=O)(=O)NCCC(=O)N3CCCC3)ccc21`, the inhibition was -3.38%.

Consider `CC(=O)Oc1ccc2c(c1)C(=O)c1ccccc1C2=O`, for which the inhibition was 4.31%.

On to `Cc1ccc(Cn2cc(COC(=O)N(C)Cc3ccccc3)nn2)cc1`, for which the inhibition is -1.9%.

As to `CC(=O)N(C1=C(Cl)C(=O)c2ccccc2C1=O)c1ccc(C(=O)O)cc1`, the inhibition was 142% (active).

Turning to `CCOc1ccc(N(CC(=O)Nc2c(C)n(C)n(-c3ccccc3)c2=O)S(=O)(=O)c2ccc(Cl)s2)cc1`, the inhibition is 0.729%.

For `Cc1ccc(S(=O)(=O)/N=C2\C=C(NS(=O)(=O)c3ccc(C)cc3)C(=O)c3ccccc32)cc1`, the inhibition is 186% (active).

As to `CCC1(C)N(O)C(C)(C)C(c2ccc(OC)cc2)=[N+]1[O-]` (configuration not stated), the inhibition was -2.21%.

Take `COC(=O)[C@@H](Cc1ccccc1)NC(=O)NCCc1ccccc1`: the inhibition is 0.664%.

`COc1ccccc1CCNC(=O)C1CCN(c2nc(C)cc(C)n2)CC1`: the inhibition was -3.97%.

In the case of `Cc1ccccc1-n1nc(C)c2c1N=C1C(Cl)=CC(Cl)=CN1C2c1ccc(C(=O)O)cc1` (configuration not stated), the inhibition is 51.3% (active).

With `Cc1cccc(OCCC(=O)Nc2ccccc2C(N)=O)c1`, the inhibition was 93.5% (active).

Consider `COC(=O)c1cc(S(=O)(=O)N2CCN(c3ccccc3C)CC2)cn1C`, for which the inhibition was 7.47%.

With `Cc1ccc(CSc2nnc(SCC(=O)NN=Cc3cc(Br)ccc3F)s2)cc1`, the inhibition was -1.85%.

Turning to `CCOc1ccc(Oc2c(Cl)cnn(-c3ccc(C)cc3)c2=O)cc1`, the inhibition was -2.84%.

With `CCN(CC)S(=O)(=O)c1ccc(N2CCOCC2)c(NC(=O)C(C)Oc2ccc(F)cc2)c1` (configuration not stated), the inhibition is -1.83%.

As to `COc1ccc(NC(=O)C2Cc3c(-c4ccc(Cl)cc4)ccnc3O2)cc1` (configuration not stated), the inhibition is 54.6% (active).

For the compound `Oc1ccc(CNc2ccccc2O)cc1`, the inhibition is 85.7% (active).

In the case of `O=C(Cn1c(=O)sc2ccccc21)Nc1ccc2c(c1)OCCO2`, the inhibition is 6.04%.

With `COc1ccc(CNC(=O)c2nnn(CC(=O)Nc3cc(C)cc(C)c3)c2N)cc1`, the inhibition was 0.097%.

With `COc1ccc([C@H]2OC(=O)C[C@H]2C(=O)N2CCN(c3ccccc3F)CC2)cc1OC`, the inhibition was -1.64%.

`Cc1ccc(Nc2ncnc3c2cnn3C)c(C)c1`: the inhibition is -0.415%.

`O=C1C=CC(=O)N1c1ccc(N2CCCCC2)cc1`: the inhibition was 51.2% (active).

With `Cc1ccc(C(=O)N(Cc2ccccn2)CC2CCCO2)cc1` (configuration not stated), the inhibition was -6.08%.

`CCN(CC)CCCC(C)n1c2nc(=O)[nH]c(=O)c-2nc2cc(Cl)ccc21` (configuration not stated): the inhibition was 187% (active).

For the compound `O=c1[nH]c(CN2CCOCC2)nc2scc(-c3ccccc3)c12`, the inhibition was -2.17%.

Take `CCc1nc2ccc(C(=O)NCc3ccc(OC)cc3)cn2c1N(CC)Cc1cccc(Br)c1`: the inhibition was -0.31%.

As for `COc1ccc(-c2ccc(C(=O)NC(C)C)c3occc23)c(C)c1`, the inhibition is -1.69%.

Turning to `O=C(CSc1nnc(-c2cccc(Cl)c2)n1Cc1ccco1)Nc1ccc(OCc2ccccc2)cc1`, the inhibition was -1.47%.

As to `Cc1ccc(NC(=O)Cc2cccc(F)c2)c(S(=O)(=O)N2CCOCC2)c1`, the inhibition is -1.61%.

Turning to `CC(=O)c1ccc(Nc2nc(C(N)c3ccccc3)cs2)cc1` (configuration not stated), the inhibition was -2.82%.

As for `CC(=O)CC(CC(=O)NC1CCCCC1)c1ccccc1` (configuration not stated), the inhibition was -4.05%.

With `COc1ccc(-n2c(SCC(=O)Nc3ccc4c(c3)OCCO4)nnc2-c2ccc(Cl)cc2)cc1`, the inhibition is 3.06%.

For the compound `c1ccc(CNCc2ccc(CNCc3ccccc3)cc2)cc1`, the inhibition was 1.25%.

As for `CCCC(=O)N1CCC1(C)C(=O)NCc1ccc(C(C)C)cc1` (configuration not stated), the inhibition was 0.789%.

For the compound `CCOc1cc2ccccc2cc1C(=O)Nc1ccccn1`, the inhibition is -0.208%.

In the case of `COc1ccc(C(=O)CSc2nnc(-c3cnccn3)n2-c2ccc(C)cc2)cc1`, the inhibition was -4.12%.

On to `O=C(Nc1ccc(Cl)cc1)C1Cc2c(-c3ccc4c(c3)OCO4)ccnc2O1` (configuration not stated), for which the inhibition is -1.29%.

For the compound `CCc1nc2c(OCCOc3ccccc3)cccn2c1N(C)C(=O)c1ccc(OC)cc1`, the inhibition is -0.87%.

On to `COC(=O)c1nc(NC(=O)c2ccc(C(C)(C)C)cc2)n[nH]1`, for which the inhibition was -1.33%.

With `CCOC(=O)C1=C(C)NC2=C(C(=O)CC(C)(C)C2)C1c1ccc2c(c1)OCO2` (configuration not stated), the inhibition was 15.9%.

Take `CC(=O)c1cc(-c2ccccc2)n(CC(=O)NC2CCCCC2)c1C`: the inhibition is 71.5% (active).

For `CCN1CCCC1Cn1cnc2c([nH]c3cc(OC)ccc32)c1=O` (configuration not stated), the inhibition is -4.76%.

Turning to `Nc1nonc1-n1nnc(C(=O)N/N=C/C2CCCCC2)c1-c1ccccc1`, the inhibition was 4.38%.

Regarding `CCOc1ccccc1C(=O)Nc1cccc(C(=O)Nc2cc(C)ccn2)c1`, the inhibition was 1.28%.

Consider `COc1ccc(N2CCN(CCNS(=O)(=O)c3ccc(C(C)(C)C)cc3)CC2)cc1`, for which the inhibition was 9.53%.

Values taken from PubChem BioAssay AID743445 (Broad Institute, 2014).
